Measured values taken from PubChem BioAssay AID1321 (The Scripps Research Institute Molecular Screening Center, 2008).
Out of some 220,000 compounds screened, about 2,600 (1.2%) were called active. This excerpt belongs to a sample that is enriched for actives. Unmarked numbers belong to inactive results.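 Rule for the calls: active = activation above the mean of all tested compounds plus 3 SD, set per screening run (cut at about 8.8% in these data); inactive = the rest.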

Each compound was assayed against Wee1-like protein kinase (Homo sapiens) (UniProt P30291) (assay: compounds stabilizing Wee1-luciferase fusion – cell-based, HeLa, Wee1K328M-luciferase, luminescence, primary screen (AID 1321;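 note: cells exposed to compound for 20 h before luminescence read; 0% = DMSO alone and 100% = MG132 at 30 µM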)). Details: HeLa Luc-Wee1K328M stability, at 5 µM, stronger effect = higher value, 100% = proteasome inhibitor MG132 effect.

| Structure (SMILES) | reporter increase |
| --- | --- |
| O=C(O)c1cccnc1Sc1ncnc2sc3c(c12)CCC3 | -1.76% |
| O=C(O)CCn1cc(/C=C/C(=O)c2ccc(Cl)cc2)c(-c2cccc(Br)c2)n1 | -0.48% |
| Cc1cc(C)nc(SCc2cn3c(C)cc(C)nc3n2)n1 | 1.99% |
| CC(CN1CCOCC1)c1ccccc1 (centres undefined) | 11.8% (active) |
| COc1cc(OC)cc(/C(N)=N/O)c1 | 5.93% |
| C/C(CC(C)C)=N\Oc1nc(C)cc(C)n1 | -1.74% |
| Cc1cc(C)c2c(n1)nn1c(-n3ccnc3)cc(C)nc21 | 2.99% |
| O=[N+]([O-])c1ccc(N2CCSCC2)cc1O | 1.05% |
| Cc1ccc(C)c(NC(=S)NNC(=O)c2csc(C)c2)c1 | 1.58% |
| FC(F)(F)Oc1ccc(-c2cn3cccnc3n2)cc1 | -1.79% |
| COc1ccc(-n2c(=S)[nH]c3sc4c(c3c2=O)CCc2ccccc2-4)cc1 | 8.88% (active) |
| COc1ccc(-c2ccc(CNCCCN3CCOCC3)o2)cc1Cl | 8.92% (active) |
| O=C(Nc1ccccc1)Nc1ccc(C(F)(F)F)cn1 | 0.31% |
| O=C(NN1C(=O)C2C(C1=O)C1C=CC2C12CC2)c1ccccc1Cl (centres undefined) | 1.5% |
| Cc1ccc(NC(=S)NC(=O)/C=C/c2ccc(Cl)cc2)cc1 | 2.86% |
| O=C(CCS(=O)(=O)c1ccccc1Cl)Nc1ccc(S(=O)(=O)Nc2ncccn2)cc1 | -2.3% |
| Cc1nnc2n1N=C(c1ccc3c(c1)NC(=O)CO3)CS2 | -1.74% |
| Cc1ccc(NC(=S)NC(=O)c2ccc(-c3ccccc3)cc2)c(C)c1 | 1.11% |
| O=S(=O)(c1ccccc1)N1CN(Cc2ccc(F)cc2)c2nc3ccccc3nc21 | 2.39% |
| COc1ccc(CCn2c(NN=C3CCCC3)nc3c2c(=O)[nH]c(=O)n3C)cc1 | -2.59% |
| CCOc1cc(C2C(C(=O)OC)=CN(C3CCCC3)C=C2C(=O)OC)cc(Br)c1O | 14.3% (active) |
| CC#CC[N+](C)(C)CCCCCC | 3.56% |
| CCCCCC(=O)Nc1ccc2oc(-c3ccncc3)nc2c1 | -0.09% |
| Cc1cc(C)nc(S/C=C/C(=O)c2ccccc2)n1 | 1.73% |
| COc1ccc(NC(=O)C2CCC(CNc3c(N4CCCCC4)c(=O)c3=O)CC2)c(OC)c1 (centres undefined) | 1.06% |
| CC(=O)Nc1ccc(/C=C/C(=O)c2ccccc2)cc1 | 1.71% |
| Cc1c(S(=O)(=O)NCc2ccccc2)c(=O)n(C)c(=O)n1C | -0.22% |

| Structure (SMILES) | reporter increase |
| --- | --- |
| COc1ccc(NC(=O)COC(=O)CNC(=O)C2CCCCC2)cc1 | 11.6% (active) |
| COc1ccc2nc(Nc3nc4cc5c(cc4s3)OCCO5)sc2c1 | 0.78% |
| CCOc1cc2[nH]c(=S)n(Cc3ccc(C(=O)NCCOC)cc3)c(=O)c2cc1OCC | -1.62% |
| CCOC(=O)C1CCN(C(c2cc3cc(C)cc(C)c3[nH]c2=O)c2nnnn2C2CCCCC2)CC1 (centres undefined) | 1.1% |
| CC(C)(C)n1nnnc1C(c1cccs1)N(Cc1cccnc1)CC1CCCO1 (centres undefined) | 4.79% |
| COc1ccccc1P(=O)(c1ccccc1)c1ccccc1NC(C)=O (centres undefined) | 0.01% |
| Cc1ccc(C(=O)Nc2nc(N)n(-c3ccccc3)n2)cc1 | -0.93% |
| CCOC(=O)c1c(C)nn(-c2ncccc2NC(=O)CCC(=O)O)c1C | -3.19% |
| O=c1c2ccccc2nnn1CSc1nnnn1-c1ccccc1 | 9.56% (active) |
| O=c1cc(CSc2ccccn2)nc(N2CCN(c3ccccc3)CC2)[nH]1 | 10.3% (active) |
| CC(=O)N(OCc1ccc(OC(C)C)c(Cl)c1)C(C)=O | 2.11% |
| Cc1ccc2c(C)c(C(=O)N3CCC(N4CCC(C(=O)NC5CC5)CC4)CC3)oc2c1 | 7.23% |
| COc1ccccc1Nc1nc(N)nc(CSC(=S)N2CCOCC2)n1 | -0.95% |
| Cc1ccc2c(N)c(C(=O)c3ccccc3)sc2n1 | 3.2% |
| CCN(CC)S(=O)(=O)c1ccc(NC(=O)CN(c2cccc(F)c2)S(C)(=O)=O)cc1 | -1.26% |
| Cc1ccc(N=C2NC(=O)c3cccc([N+](=O)[O-])c32)cc1 | 8.82% (active) |
| COC(=O)c1sccc1NC(=S)Nc1ccc(C)cc1 | 2.58% |
| c1csc(-c2nnc(COc3ncnc4sccc34)o2)c1 | 1.62% |
| COc1ccc(-c2noc(CSc3ccc(C)cc3)n2)cc1 | 13.7% (active) |
| CCOc1ccc(CN(Cc2ccco2)C(c2cccs2)c2nnnn2C(C)(C)C)cc1 (centres undefined) | 9.99% (active) |
| COc1ccc(NC(=O)/C(Cl)=C(/Cl)S(=O)Cc2ccc(C)cc2)cn1 (centres undefined) | 11% (active) |
| CCCCCOC(=O)NCCOC(=O)Nc1ccc(C(=O)OCC)cc1 | 3.09% |
| CN(C)S(=O)(=O)c1cccc(NC(=S)NCc2ccc3c(c2)OCO3)c1 | 3.85% |
| O=C(NCc1ccco1)C1CCCN1S(=O)(=O)c1ccccc1C(F)(F)F (centres undefined) | -1.13% |
| Cc1nnc(SCc2cc(=O)[nH]c(N3CCN(Cc4ccccc4)CC3)n2)s1 | 0.09% |
| COc1ccc(CCNS(=O)(=O)c2ccc(C(=O)NCc3ccco3)cc2)cc1OC | -0.79% |
| O=C1C(Cc2ccc(O)cc2)NC(=S)N1Cc1ccccc1 (centres undefined) | -2.34% |
